According to PubChem BioAssay AID1626 (SRMLSC, 2009):
The campaign covered roughly 220,000 compounds. About 2,000 (0.91%) were called active. Another 2% or so got no clear call; they are omitted. No stated cut-off is given here; in the data, inconclusive means inhibition above about 80% without an active follow-up result; inactive means below that; test concentration not stated here. Only a sample is shown. Entries with a potency or affinity are not part of this list.

Experiment: M. tuberculosis H37Rv growth inhibitors, H37Rv strain (AID 1626);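 further: bacteria incubated seven days before Alamar blue readout; 0% = bacteria only wells and 100% = bacteria with antibiotic wells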
Conditions: hits give high values, concentration not given here

| Compound | inhibition |
| --- | --- |
| COc1ccc(-c2ccc([C@H]3[C@@H]4C=CCC[C@@]4(C)C(=O)N3Cc3ccccc3)c(F)c2)cc1 | 21.9% (inactive) |
| COc1ccc(-c2ccc(OC)c([C@H]3[C@@H]4C=CCC[C@@]4(C)C(=O)N3Cc3ccccc3)c2)cc1OC | 10.5% (inactive) |
| O=C(CCn1c(=O)oc2ccccc21)N(Cc1ccccc1)c1ccccc1 | -1.76% (inactive) |
| Cc1nc2c(cnn2-c2ccccc2)c(=O)n1/N=C/c1ccccc1 | 3.66% (inactive) |
| COc1ccc(C(=O)Cc2nnc(C)s2)c(OC)c1 | -1.08% (inactive) |
| Cc1[nH]c2ccccc2c1-c1csc(NC(=O)CN2CCOCC2)n1 | 1.74% (inactive) |
| O=C(COC(=O)c1cc(-c2ccccc2)nc2ccccc12)Nc1ccc2c(c1)OCO2 | -6.74% (inactive) |
| O=C(COC(=O)c1c2c(nc3ccccc13)CCCC2)Nc1ccc2c(c1)OCO2 | 4.85% (inactive) |
| COc1ccc(S(=O)(=O)N2CCCCCC2)cc1C(=O)OC(C)C(N)=O (centres undefined) | -6.24% (inactive) |
| CCN(CCCNC(=O)C1CCCN(S(=O)(=O)c2cnc[nH]2)C1)c1ccccc1 (centres undefined) | -7.75% (inactive) |
| COc1ccc(C)cc1NC(=O)C(OC(=O)C1CC1)c1ccccc1 (centres undefined) | 0.31% (inactive) |
| COc1ccc(C(=O)OCC(=O)Nc2ccc(Cl)cn2)cc1 | -2.66% (inactive) |
| O=C(COC(=O)c1ccccc1)Nc1ccc(Cl)cn1 | -1.7% (inactive) |
| O=C(CCN1C(=O)S/C(=C\c2cccs2)C1=O)NC1=NCCS1 | -3.39% (inactive) |
| COc1ccc(Nc2nc(N)nc(COc3ccc(OC)cc3)n2)cc1 | 3.88% (inactive) |
| CCOC(=O)N1CCN(Cc2nc(N)nc(Nc3ccc(OCC)cc3)n2)CC1 | -0.7% (inactive) |
| COc1ccc(Nc2nc(N)nc(CCl)n2)cc1 | 63.6% (inactive) |
| Nc1nc(CN2CCCCCC2)nc(Nc2ccccc2)n1 | 0.64% (inactive) |
| Nc1nc(CN2CCN(c3ccccc3F)CC2)nc(Nc2ccccc2)n1 | 55.9% (inactive) |
| COc1cc(NC(=O)CCN2CCN(c3ccccc3F)CC2)cc(OC)c1 | -9.84% (inactive) |
| CCOc1ccc(NC(=O)CCN2CCN(c3ccccc3OC)CC2)cc1 | 7.58% (inactive) |
| Nc1nc(CN2CCN(Cc3ccccc3)CC2)nc(Nc2ccccc2)n1 | -0.83% (inactive) |

| Compound | inhibition |
| --- | --- |
| Cc1cc(Nc2ccc(C)c(Br)c2)n2nc(C)nc2n1 | -3.51% (inactive) |
| Cc1cccn2c(=O)c(/C=N/O)c(Nc3ccccc3F)nc12 | -2.23% (inactive) |
| CCOC(=O)c1cccc(NC(=O)CN(c2ccc(C)cc2)S(=O)(=O)c2c(C)n[nH]c2C)c1 | -3.83% (inactive) |
| Cc1ccc(Nc2nc(N)nc(CCl)n2)cc1 | 73.8% (inactive) |
| COc1cccc(Nc2nc(N)nc(CCl)n2)c1 | 75.6% (inactive) |
| COc1cnc(N(C)C)nc1Sc1ccc(Cl)cc1 | -2.94% (inactive) |
| CCOC(=O)CSc1nc(-c2ccccn2)ncc1OC | 10.3% (inactive) |
| Cc1ccc(SCc2nc(-c3ccccn3)no2)cc1 | 11.6% (inactive) |
| COc1ccc(Sc2cc(C(F)(F)F)nc(-c3ccccn3)n2)cc1 | 4.59% (inactive) |
| COc1ccccc1-c1nc(-c2ccccn2)no1 | 0.6% (inactive) |
| FC(F)(F)c1cc(Sc2ccccc2)nc(-c2ccccn2)n1 | 4.07% (inactive) |
| COc1cccc(-c2nc(-c3ccccn3)no2)c1OC | -1.55% (inactive) |
| COc1cnc(-c2ccccc2)nc1Sc1ccccc1 | -2.28% (inactive) |
| c1ccc2c(N3CCCCC3)nnc(N3CCCCC3)c2c1 | -2.8% (inactive) |
| Cc1nc(-c2ccccc2)sc1C1(C)CC(c2ccc(C#N)cc2)=NO1 (centres undefined) | -5.09% (inactive) |
| Cc1cnc(C(=O)OCC(=O)Nc2cc(Cl)cc(Cl)c2)cn1 | -2.03% (inactive) |
| CC(=O)N1CCC2(CC1)CC(=O)c1cc(OCC(=O)NCc3ccc(C)cc3)ccc1O2 | 4.89% (inactive) |
| CCOc1ccc(Cc2noc3c2C(=O)CC(C)(C)C3)cc1OCC | 5.77% (inactive) |
| O=C(CNc1cc(S(=O)(=O)N2CCCC2)ccc1OCC(F)(F)F)Nc1cc(Cl)cc(Cl)c1 | 0.25% (inactive) |
| CCC12CN3CCN(CC(C3)C1O)C2 (centres undefined) | -8.91% (inactive) |
| CCOC(=O)C(NC(=O)CC(C)C)(Nc1sc(C)c(CC)c1C#N)C(F)(F)F (centres undefined) | -1.9% (inactive) |
| OC(CNCc1cccc(Cl)c1)c1ccccc1 (centres undefined) | 6.44% (inactive) |

| Compound | inhibition |
| --- | --- |
| NCC(c1ccccc1)c1c[nH]c2ccccc12 (centres undefined) | -2.1% (inactive) |
| COc1ccc(C2=NCCn3cccc32)c(OC)c1 | 4.72% (inactive) |
| Cc1ccn2c(Nc3ccc4c(c3)OCO4)c(-c3ccccn3)nc2c1 | 12.5% (inactive) |
| Cc1ccn2c(Nc3ccccc3C)c(-c3cccnc3)nc2c1 | 3.46% (inactive) |
| Cc1ccc(-c2nc3ncccn3c2Nc2ccccc2C)o1 | 10.9% (inactive) |
| Cc1ccn2c(NC3CCCC3)c(-c3cccs3)nc2c1 | -6.97% (inactive) |
| Cc1ccn2c(NC3CCCC3)c(-c3ccncc3)nc2c1 | -0.8% (inactive) |
| Cc1ccn2c(Nc3ccccc3C)c(-c3ccncc3)nc2c1 | -1.59% (inactive) |
| Cc1ccc(Nc2c(-c3ccccc3)nc3cnccn23)cc1 | 3.65% (inactive) |
| Cc1ccccc1Nc1c(-c2cccnc2)nc2ccccn12 | 3.53% (inactive) |
| CCOc1ccccc1NC(=O)CN1C(=O)COc2ccc(Cl)cc21 | -3.19% (inactive) |
| Cc1cc(CNC(=O)Cn2nc(C)c([N+](=O)[O-])c2C)c2ccccc2n1 | -7.05% (inactive) |
| Oc1cccnc1CCc1ccccc1 | -10.6% (inactive) |
| CCOC(=O)c1sc(NC(=O)c2ccc(C)o2)nc1C | 2.75% (inactive) |
| CCCn1nnc(NC(=O)c2cccnc2Cl)n1 | 7.01% (inactive) |
| Cc1cc(NC(=O)CSc2nc(C3CCCCC3)nc3ccccc23)no1 | 7.18% (inactive) |
| Nc1c(-c2ccccc2)cnc2cc(-c3ccccc3)nn12 | 4.02% (inactive) |
| Cc1ccc(-c2nc3cnccn3c2Nc2ccccc2)o1 | 9.96% (inactive) |
| Cc1ccn2c(NCc3ccccc3)c(-c3cccs3)nc2c1 | 6.23% (inactive) |
| CCOc1ccccc1NC(=O)NC1(C(=O)N2CCOCC2)CCCCC1 | -10.7% (inactive) |
